# Several values for one entry are separate records, joined by “and”; a condition that tells them apart may be missing. Equal values may be shown once. Results filed as inconclusive are left out. A call without a number means that no potency is given here. Some compounds were tested as several samples or in several runs, with calls that do not always agree. Activity calls are given as the source filed them. Unless noted, the call rests on the fitted dose curve; in most records, active means well fitted curve in the direction sought with a large enough effect in the repeat runs; inconclusive means weak or mixed curves; inactive means no such curve, though single readings can be large; an effect the other way counts as inactive or inconclusive.
# Key:
# [1] = qHTS assay to identify small molecule antagonists of the peroxisome proliferator-activated receptor delta (PPARd) signaling pathway - cell viability counter screen (AID 743213); further: nearly all actives have a fitted effect of over 50% in size; further: potency means the concentration at half of the fitted maximal effect
# Method in brief: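 CellTiter-Glo was added to PPARd-bla HEK293H wells following 17 h compound treatment in the presence of 300 nM L165041. Luminescence was recorded after 30 min at room temperature.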
# [2] = target: Peroxisome proliferator-activated receptor delta (Homo sapiens) (UniProt Q03181); test: qHTS assay to identify small molecule antagonists of the peroxisome proliferator-activated receptor delta (PPARd) signaling pathway (AID 743215; active means well fitted inhibition curve with a large enough effect in the signal ratio in the repeat runs, not every such curve was filed as active; the % refers to the signal ratio;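 further: cells stimulated with agonist L165041 at 300 nM final during compound exposure; series mostly up to about 62 µM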)
# Method in brief: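 Read-out is beta-lactamase FRET fluorescence, measured 2 h after substrate addition at room temperature. Beforehand, UAS-bla HEK293H cells carrying the PPARd reporter were exposed to compounds with L165041 at 300 nM final for 17 h at 37 C.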
# [3] = target: Bile acid receptor (Homo sapiens) (UniProt Q96RI1); test: qHTS assay to identify small molecule antagonists of the farnesoid-X-receptor (FXR) signaling pathway (AID 743217; active means well fitted inhibition curve with a large enough effect in the signal ratio in the repeat runs, not every such curve was filed as active; the % refers to the signal ratio)
# Method in brief: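 HEK 293T FXR-UAS-bla, 5000 cells/well; compound + CDCA 50 uM final; 16 h, 37 °C; B/G FRET substrate 2 h RT; fluorescence.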
# [4] = qHTS assay to identify small molecule agonists of the farnesoid-X-receptor (FXR) signaling pathway - cell viability counter screen (AID 743218); further: nearly all actives have a fitted effect of over 45% in size; further: potency means the concentration at half of the fitted maximal effect
# Method in brief: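 HEK 293T FXR-bla cells; 5 h pre-incubation, 16 h compound exposure at 37 C; LiveBLAzer substrate 2 h RT, then CellTiter-Glo 30 min RT, luminescence.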
# [5] = target: Bile acid receptor (Homo sapiens) (UniProt Q96RI1); test: qHTS assay to identify small molecule agonists of the farnesoid-X-receptor (FXR) signaling pathway (AID 743220; active means well fitted activation curve with a large enough effect in the signal ratio in the repeat runs, not every such curve was filed as active; the % refers to the signal ratio)
# Method in brief: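 Beta-lactamase reporter under UAS control in GeneBLAzer FXR HEK 293T cells (5000/well) measured with LiveBLAzer FRET substrate after 2 h at room temperature. Compound exposure lasted 16 h at 37C.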
# [6] = qHTS assay to identify small molecule antagonists of the farnesoid-X-receptor (FXR) signaling pathway - cell viability counter screen (AID 743221; active means well fitted cell-killing curve with a large enough effect in the repeat runs, not every such curve was filed as active; further: nearly all actives have a fitted effect of over 50% in size)
# Method in brief: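 Luminescence from CellTiter-Glo measures cytotoxicity in GeneBLAzer FXR-UAS-bla HEK 293T cells. Cells were exposed to compounds with 50 uM chenodeoxycholic acid (final) for 16 h at 37 C, in wells also used for the reporter readout.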
# [7] = target: Vitamin D3 receptor (Homo sapiens) (UniProt P11473); test: qHTS assay to identify small molecule agonists of the vitamin D receptor (VDR) signaling pathway (AID 743222; calls by dose curve)
# Method in brief: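 VDR-bla cells, 2,000/well; 4 h preincubation 37C; cpd (DMSO) 16 h; LiveBLAzer B/G substrate 2 h RT; fluorescence intensity read.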
# [8] = target: Vitamin D3 receptor (Homo sapiens) (UniProt P11473); test: qHTS assay to identify small molecule antagonists of the vitamin D receptor (VDR) signaling pathway (AID 743223; active means well fitted inhibition curve with a large enough effect in the signal ratio in the repeat runs, not every such curve was filed as active; the % refers to the signal ratio; further: potency means the concentration at half of the fitted maximal effect)
# Method in brief: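 Antagonist mode uses 1alpha,25-dihydroxyvitamin D3 at 3 nM final as stimulus. VDR-bla cells receive compounds in DMSO, incubate 16 h at 37C, then a beta-lactamase FRET substrate for 2 h at room temperature before fluorescence measurement.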
# [9] = qHTS assay to identify small molecule agonists of the vitamin D receptor (VDR) signaling pathway - cell viability counter screen (AID 743224); further: nearly all actives have a fitted effect of over 50% in size; further: potency means the concentration at half of the fitted maximal effect
# Method in brief: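 Luminescence from CellTiter-Glo, read after 30 min at room temperature, reports viability of VDR-bla cells treated with compounds for 16 h at 37C in the wells used for the beta-lactamase FRET read.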
# [10] = qHTS assay to identify small molecule antagonists of the vitamin D receptor (VDR) signaling pathway - cell viability counter screen (AID 743225); further: nearly all actives have a fitted effect of over 50% in size; further: potency means the concentration at half of the fitted maximal effect
# Method in brief: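 Read-out: CellTiter-Glo luminescence measured 30 min after reagent addition at room temperature. Cells were VDR-bla HEK 293T exposed 16 h at 37C, 5% CO2, to compound with 3 nM final calcitriol agonist.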
# Chain of Bile acid receptor (Homo sapiens) (Q96RI1 whole entry, looked up): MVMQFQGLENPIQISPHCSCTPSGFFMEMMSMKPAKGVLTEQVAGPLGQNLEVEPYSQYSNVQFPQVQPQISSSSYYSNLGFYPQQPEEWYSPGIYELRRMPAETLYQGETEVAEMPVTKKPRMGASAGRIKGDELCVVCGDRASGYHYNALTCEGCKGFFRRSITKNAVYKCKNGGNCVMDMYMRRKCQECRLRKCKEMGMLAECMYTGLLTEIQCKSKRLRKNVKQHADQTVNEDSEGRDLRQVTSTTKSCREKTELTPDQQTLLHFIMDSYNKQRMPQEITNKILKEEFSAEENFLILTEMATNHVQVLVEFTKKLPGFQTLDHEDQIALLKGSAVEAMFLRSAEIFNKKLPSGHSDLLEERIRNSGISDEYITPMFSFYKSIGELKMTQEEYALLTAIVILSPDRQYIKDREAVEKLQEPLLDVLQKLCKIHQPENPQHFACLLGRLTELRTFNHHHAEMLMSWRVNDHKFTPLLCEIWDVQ
# Chain of Peroxisome proliferator-activated receptor delta (Homo sapiens) (Q03181 whole entry, looked up): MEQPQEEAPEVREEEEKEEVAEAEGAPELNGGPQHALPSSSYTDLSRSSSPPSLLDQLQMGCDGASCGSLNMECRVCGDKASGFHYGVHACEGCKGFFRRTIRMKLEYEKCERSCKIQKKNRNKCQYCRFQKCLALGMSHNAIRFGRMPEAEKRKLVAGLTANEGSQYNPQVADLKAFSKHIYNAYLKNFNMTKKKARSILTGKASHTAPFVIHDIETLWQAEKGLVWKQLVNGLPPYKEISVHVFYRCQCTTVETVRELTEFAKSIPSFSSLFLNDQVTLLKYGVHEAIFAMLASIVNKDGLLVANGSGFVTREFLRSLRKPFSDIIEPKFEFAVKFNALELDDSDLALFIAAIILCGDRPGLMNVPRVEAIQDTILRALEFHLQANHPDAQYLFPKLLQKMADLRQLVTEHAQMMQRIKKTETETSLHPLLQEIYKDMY
# Chain of Vitamin D3 receptor (Homo sapiens) (P11473 whole entry, looked up): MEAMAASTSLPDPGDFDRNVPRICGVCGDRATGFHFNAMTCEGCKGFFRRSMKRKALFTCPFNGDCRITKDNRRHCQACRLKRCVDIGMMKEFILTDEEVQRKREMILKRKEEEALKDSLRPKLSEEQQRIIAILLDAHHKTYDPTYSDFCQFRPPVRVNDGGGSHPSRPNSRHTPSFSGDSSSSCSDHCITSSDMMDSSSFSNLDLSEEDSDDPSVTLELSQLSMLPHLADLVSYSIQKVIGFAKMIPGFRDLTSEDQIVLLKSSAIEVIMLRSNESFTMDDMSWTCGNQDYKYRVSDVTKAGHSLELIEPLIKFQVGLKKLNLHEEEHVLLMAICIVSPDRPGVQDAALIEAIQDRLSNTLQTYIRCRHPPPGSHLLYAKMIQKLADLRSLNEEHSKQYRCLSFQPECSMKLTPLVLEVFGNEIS
SMILES,Potency [1],outcome [2],outcome [3],Potency [4],outcome [5],Potency [6],Potency [7],Potency [8],Potency [9],Potency [10]
CCc1ccccc1O,inactive,inactive,inactive,inactive,inactive,inactive,inactive,inactive,inactive,inactive
CC(C)(C)C(=O)C1C(=O)c2ccccc2C1=O,inactive,inactive,–,inactive,inactive,inactive,inactive,inactive,inactive,inactive
NC(=O)/N=N/C(N)=O,inactive,inactive,inactive,inactive,inactive,inactive,inactive,inactive,inactive,inactive
O=C(c1ccc(O)cc1)c1ccc(O)cc1O,inactive,inactive,inactive,inactive,inactive,inactive,–,–,inactive,inactive
O=C(O)c1ccc([N+](=O)[O-])cc1,inactive,inactive,inactive,inactive,inactive,inactive,inactive,inactive,inactive,inactive
C=C1CC[C@H](O)CC1=C/C=C1\CCC[C@]2(C)[C@@H]([C@H](C)/C=C/[C@H](C)C(C)C)CC[C@@H]12,–,–,–,–,inactive,–,–,–,–,–
Oc1c(Cl)cc(Cl)c(Cl)c1Cl,–,–,–,–,inactive,–,–,–,–,–
O=C(Oc1ccccc1)c1ccc(O)cc1,inactive,–,–,inactive,–,inactive,inactive,inactive,inactive,inactive
CC1(C)CC(N=C=O)CC(C)(CN=C=O)C1 (configuration not stated),inactive,–,inactive,inactive,inactive,inactive,inactive,inactive,inactive,inactive
CC(=O)[C@@]1(O)CC[C@H]2[C@@H]3CCC4=CC(=O)CC[C@]4(C)[C@H]3CC[C@@]21C,inactive,–,–,inactive,–,inactive,–,–,inactive,inactive
CCCCCCC(C)(C)S,inactive,–,inactive,inactive,inactive,inactive,–,–,inactive,inactive
CCCCC/C=C\C/C=C\CCCCCCCC(=O)OC,inactive,–,–,inactive and 54.9 µM (active),–,inactive,–,–,inactive and 49 µM (active),inactive
Cc1cc(Cc2ccc(N)c(C)c2)ccc1N,inactive,–,inactive,inactive,inactive,inactive,–,–,inactive,inactive
CC1=CC[C@H]2C[C@@H]1C2(C)C,inactive,–,–,inactive,–,inactive,inactive,–,inactive,inactive
CC#C[C@]1(O)CC[C@H]2[C@@H]3CCC4=CC(=O)CCC4=C3[C@@H](c3ccc(N(C)C)cc3)C[C@@]21C,inactive,–,–,–,–,inactive,–,–,inactive,inactive
COC(=O)c1ccc(C(=O)OC)cc1,inactive,–,–,inactive,–,inactive,inactive,inactive,inactive,inactive
OC[C@@H](O)[C@H](O)[C@H](O)[C@@H](O)CO,inactive,–,–,inactive,–,inactive,inactive,inactive,inactive,inactive
OC[C@@H](O)[C@@H](O)[C@H](O)[C@@H](O)CO,inactive,–,–,inactive,–,inactive,inactive,–,inactive,inactive
Nc1c(S(=O)(=O)O)cc(Br)c2c1C(=O)c1ccccc1C2=O,inactive,–,–,inactive,–,inactive,inactive,inactive,inactive,inactive
CC(C)n1c(/C=C/[C@@H](O)C[C@@H](O)CC(=O)O)c(-c2ccc(F)cc2)c2ccccc21,–,–,–,inactive,–,inactive,–,–,inactive,inactive
CC(C)NCC(O)COc1cccc2ccccc12 (configuration not stated),49.5 µM (active) and 21.9 µM (active),–,inactive,inactive,inactive,inactive,inactive,inactive,inactive,inactive
COC(=O)Nc1nc2ccc(Sc3ccccc3)cc2[nH]1,inactive,–,–,inactive,–,inactive,inactive,–,inactive,inactive
CN(C)c1cccc(O)c1,–,inactive,–,inactive,–,inactive,inactive,inactive,inactive,inactive

SMILES,Potency [1],outcome [2],outcome [3],Potency [4],outcome [5],Potency [6],Potency [7],Potency [8],Potency [9],Potency [10]
Cc1cc(O)c2c(c1)C(=O)c1cc(O)cc(O)c1C2=O,inactive,–,–,–,–,inactive,–,–,24 µM (active) and inactive,inactive
C=C(C)C(=O)OCCCCCC,inactive,–,–,inactive,–,inactive,inactive,inactive,inactive,inactive
S=c1nc[nH]c2nc[nH]c12,–,inactive,–,inactive,–,–,–,inactive,15.1 µM (active) and 10.6 µM (active),4.25 µM (active)
CN(CCOc1ccc(CC2SC(=O)NC2=O)cc1)c1ccccn1 (configuration not stated),inactive,–,inactive,inactive,inactive,inactive,–,–,–,–
Cc1cc(NS(=O)(=O)c2ccc(N)cc2)no1,inactive,–,inactive,inactive,inactive,inactive,inactive,inactive,inactive,inactive
C=C(C#N)C(=O)OCC,inactive,–,–,inactive,–,inactive,–,–,inactive,inactive
CC1Cc2ccccc2N1NC(=O)c1ccc(Cl)c(S(N)(=O)=O)c1 (configuration not stated),inactive,–,–,inactive,–,inactive,–,–,inactive,inactive
NC(=O)NNc1ccccc1,inactive,–,–,inactive,–,inactive,inactive,inactive,inactive,inactive
C/C=C(C)/C=C/C=C(C)C,inactive,–,–,–,–,inactive,inactive,inactive,inactive,inactive
CN(C)c1ccc(C(=N)c2ccc(N(C)C)cc2)cc1,inactive,–,–,inactive,–,inactive,inactive,5.93 µM (active),–,inactive
COCC(C)O (configuration not stated),inactive,–,–,inactive,–,inactive,inactive,inactive,inactive,inactive
Oc1ccc2ccccc2c1,inactive and 3.89 µM (active),–,–,inactive,–,inactive,inactive,inactive,inactive,inactive
C[C@@H](O)[C@H]1C(=O)N2C(C(=O)O)=C(S[C@@H]3CN[C@H](C(=O)N(C)C)C3)[C@H](C)[C@H]12,inactive,–,–,inactive,–,inactive,inactive,inactive,inactive,inactive
NCCc1ccc(O)c(O)c1,inactive,–,inactive,inactive,inactive,inactive,inactive,inactive,inactive,inactive
O=C(O)c1cc(-c2ccccc2)nc2ccccc12,–,inactive,inactive,inactive,inactive,inactive,inactive,inactive,inactive,inactive
CC(=O)CCc1ccccc1,inactive,–,–,inactive,–,inactive,inactive,inactive,inactive,inactive
CS(=O)(=O)Nc1ccc([N+](=O)[O-])cc1Oc1ccccc1,inactive,–,–,inactive,–,inactive,inactive,inactive,inactive,inactive
OCC#CCO,inactive,–,inactive,inactive,inactive,inactive,inactive,inactive,inactive,inactive
CCCCCCCCCCC=CC1CC(=O)OC1=O (configuration not stated),inactive,–,inactive,inactive,inactive,inactive,inactive,inactive,inactive,inactive
Oc1ccc2ccccc2c1N=Nc1ccccc1,inactive,–,inactive,inactive,inactive,inactive,–,–,inactive,inactive
Cc1ccc(C(=O)O)o1,inactive,inactive,–,–,–,inactive,inactive,inactive,inactive,inactive
CC(=O)Nc1ccc(C(=O)O)cc1,inactive,–,–,inactive,–,inactive,–,–,inactive,inactive
O=C1N=C(O)CN1/N=C/c1ccc(-c2ccc([N+](=O)[O-])cc2)o1,inactive,–,–,–,–,inactive,inactive,inactive,inactive,inactive
